According to the supplement of paper PMC3656093:
± gives the standard deviation of the averaged measurements. The full ranking holds about 1,900 compounds; the median of “CD40L-induced NF-kB luciferase activity, plate-corrected, relative to DMSO (0) and IKK inhibitor VII (-100) controls” is about 0.032, and the lowest 2% start at about -26. Shown is part of a subset that was picked to be rich in the lowest values.

test system: BL2-NFkB-Luc; experiment: CD40L-induced NF-kB luciferase activity, plate-corrected, relative to DMSO (0) and IKK inhibitor VII (-100) controls (% normalized activity); higher = more NF-kB reporter activity (less inhibition); settings: 9.4 µM; stimulus: tCD40L 64 ng/ml; 4.5 h
Experimental: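 BL2 B cells with a stable NF-kB response-element luciferase reporter (BL2-NFkB-Luc), 384-well. Cells were pre-incubated with compound at 9.4 uM for 1 h at 37 C, then stimulated with 64 ng/ml trimerized CD40L for 4.5 h; luciferase was read with Steady-Glo. Signal was normalised per plate in Genedata (median DMSO neutral control = 0, median IKK inhibitor VII at 50 uM = -100) with Assay Median plate-pattern correction; duplicate plates.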

Row | Structure (SMILES) | CD40L-induced NF-kB luciferase activity
1 | C=CCOC(=O)C1=C(C)NC(=O)NC1/C=C/c1ccccc1OC (stereo not given) | -0.888 ± 0.046
2 | COCC(C)NC(=O)c1ccc(CN2CCc3ccccc3C2)cc1 (stereo not given) | 7.18 ± 5
3 | CCCC1O[C@@H]2C[C@H]3[C@@H]4CCC5=CC(=O)C=C[C@]5(C)[C@H]4[C@@H](O)C[C@]3(C)[C@]2(C(=O)CO)O1 (stereo not given in full) | -26 ± 0.65
4 | CCCC(=O)O[C@]1(C(=O)COC(C)=O)CC[C@H]2[C@@H]3C[C@H](F)C4=CC(=O)C=C[C@]4(C)[C@@]3(F)[C@@H](O)C[C@@]21C | -17.6 ± 1.6
5 | O=C(c1ccc([N+](=O)[O-])cc1)N1CCSC1c1ccccc1Cl (stereo not given) | 4.04 ± 5
6 | COc1ccc(C(=O)NCc2cccnc2)cc1 | -2.51 ± 0.59
7 | CCOCC(=O)Nc1ccccc1C(=O)N1CCOCC1 | -5 ± 1
8 | CC12CCC(C(=O)N3CCc4ccccc43)(CC1=O)C2(C)C (stereo not given) | -7.25 ± 2.2
9 | O=C(CCCN1C(=O)/C(=C\c2cccs2)SC1=S)Nc1ccccn1 | -2.54 ± 1.1
10 | CC1(C)O[C@@H]2C[C@H]3[C@@H]4C[C@H](F)C5=CC(=O)CC[C@]5(C)[C@H]4[C@@H](O)C[C@]3(C)[C@]2(C(=O)CO)O1 | -21.3 ± 0.59
11 | CCOc1ccc(C(NC(C)=O)c2ccc(OC)c(OC)c2)cc1 (stereo not given) | 4.36 ± 0.088
12 | c1ccc(Nc2ccccn2)nc1 | 6.17 ± 1.9
13 | COc1ccc2oc(=O)c(-c3nc(C)cs3)cc2c1 | 82.6 ± 9.2
14 | Cc1ccc(C(CC(=O)NCc2ccco2)c2ccc(OC(C)C)cc2)cc1 (stereo not given) | -5.4 ± 2.5
15 | CCn1c(=N)c(C(=O)NC)cc2c(=O)n3cccc(C)c3nc21 | 0.825 ± 8.5
16 | CN(CCc1cnn(C)c1)Cc1nc(CC2CC2)no1 | -0.906 ± 0.31
17 | CC(=O)OCC(=O)[C@@]12OC3(CCCC3)O[C@@H]1C[C@H]1[C@@H]3CCC4=CC(=O)C=C[C@]4(C)[C@@]3(F)[C@@H](O)C[C@@]12C | -20.2 ± 1.1
18 | CCC(=O)O[C@]1(C(=O)CCl)[C@@H](C)C[C@H]2[C@@H]3CCC4=CC(=O)C=C[C@]4(C)[C@@]3(F)[C@@H](O)C[C@@]21C | -21.44 ± 0.014
19 | COc1ccc(/C=C/C(=O)Nc2ccccc2C(=O)O)cc1OC | -57.1 ± 1.6
20 | O=C(/C=C/c1ccco1)N1CCN(c2ccccc2)CC1 | 6.71 ± 0.18
21 | CC(=O)OCC(=O)[C@@]1(O)[C@H](C)C[C@H]2[C@@H]3CCC4=CC(=O)C=C[C@]4(C)[C@@]3(F)[C@@H](O)C[C@@]21C | -27.6 ± 1
22 | O=C(c1cc2cc(Br)ccc2o1)N1CCCC1 | 38.77 ± 0.2
23 | COc1ccc(S(N)(=O)=O)cc1C(N)=O | -2.45 ± 4.3
24 | CC(=O)O[C@H]1CSC[C@H]1NC(=O)c1ccccc1 | 2.65 ± 7.7
25 | Cn1c(=O)[nH]c2nnc(-c3ccc(Cl)c(Cl)c3)nc2c1=O | 25.5 ± 4.7

Row | Structure (SMILES) | CD40L-induced NF-kB luciferase activity
26 | CC(C(=O)O)c1ccc(N2Cc3ccccc3C2=O)cc1 (stereo not given) | -43.6 ± 2.8
27 | C[C@]12C[C@H](O)[C@H]3[C@@H](CCC4=CC(=O)CC[C@@]43C)[C@@H]1CC[C@@H]2C(=O)CO | -19.6 ± 8.2
28 | C[C@]12CCC(=O)C=C1[C@H](O)C[C@@H]1[C@@H]2[C@@H](O)C[C@@]2(C)[C@H]1CC[C@]2(O)C(=O)CO | -8.7 ± 4.6
29 | Cc1cc(O)c(C(=O)Cc2csc(C)n2)c(O)c1 | 45.9 ± 3.3
30 | C[C@]12CCC(=O)C=C1CC[C@@H]1[C@@H]2C(=O)C[C@@]2(C)[C@H]1CC[C@]2(O)C(=O)CO | -6.47 ± 2
31 | C/C=C/Cn1c(SC)nc2c1c(=O)[nH]c(=O)n2C | -0.907 ± 1.9
32 | COc1ccc2c(CCNC(=O)c3ccc([N+](=O)[O-])cc3)c[nH]c2c1 | -3.48 ± 6.8
33 | Cc1ccc(S(=O)(=O)NC(C(=O)Oc2cc3oc(=O)cc(C)c3cc2Cl)C(C)C)cc1 (stereo not given) | -3.08 ± 0.98
34 | O=C(Nc1ccc(N2CCOCC2)cc1)c1ccc(-c2ccccc2[N+](=O)[O-])o1 | 17.3 ± 0.45
35 | C=CCN1C(=O)c2oc3ccccc3c(=O)c2C1c1ccc(O)c(OC)c1 (stereo not given) | -0.791 ± 0.32
36 | Cc1oc2ccc(OC(=O)c3cccs3)cc2c1C(=O)OC(C)C | 6.48 ± 1
37 | C[C@]12CC[C@H]3[C@@H](CCC4=CC(=O)CC[C@@]43C)[C@@H]1CC[C@@H]2C(=O)CO | -4.85 ± 1.2
38 | COc1ccccc1N1C(=O)C2CC(C)=C(C)CC2C1=O (stereo not given) | -4.81 ± 2.4
39 | CCc1cc2c(=O)c(-c3nc4ccccc4n3C)coc2c(CN2CCN(C)CC2)c1O | -3.98 ± 2.5
40 | Cc1cccc(N2CCN(C(=S)c3ccccc3)CC2)c1 | 6.51 ± 2.4
41 | CCn1c(/C=C/c2ccccc2)nc2ccccc2c1=O | 4.25 ± 3.8
42 | C[C@H]1C[C@@H]2[C@H]([C@@H](O)C[C@@]3(C)[C@H]2CC[C@]3(O)C(=O)CO)[C@@]2(C)C=CC(=O)C=C12 | -35.94 ± 0.26
43 | C[C@H]1C[C@H]2[C@@H]3CCC4=CC(=O)C=C[C@]4(C)[C@@]3(Cl)[C@@H](O)C[C@]2(C)[C@@]1(O)C(=O)CO | -25.6 ± 2.2
44 | COCCn1c(/C=C/c2ccccc2)nc2ccccc21 | 38.4 ± 2.4
45 | COc1ccc2[nH]c(=O)c3c(c2c1)OC(C)(C)C=C3 | -32.8 ± 0.38
46 | COc1cc2nc(-c3ccccc3)nc(N3CCCC3)c2cc1OC | 14.1 ± 1.1
47 | O=C1CCCCCN1Cc1ccccc1 | 3.92 ± 5.3
48 | Cc1ccc2c(c1)C(O)(c1c(C)[nH]c3ccccc13)C(=O)N2 (stereo not given) | 3.92 ± 8.9
49 | O=C(O)c1cc(-c2ccc3c(c2)OCO3)nc2ccc(Br)cc12 | 9.08 ± 4
50 | CC1(C)O[C@@H]2C[C@H]3[C@@H]4CCC5=CC(=O)C=C[C@]5(C)[C@@]4(F)[C@@H](O)C[C@]3(C)[C@]2(C(=O)CO)O1 | -31.3 ± 5.1
